The whole screen tested about 65,000 compounds, of which about 2,100 (3.2%) showed an effect of 50% or more. The median lay at about -52%. The sample as a whole holds a higher share of strong results than the screen did.

From ChEMBL document CHEMBL4513216, “Probing the Open Global Health Chemical Diversity Library for Multistage-Active Starting Points for Next-Generation Antimalarials” (ACS Infect Dis, 2020) come the findings set out here.

The test system of this experiment is Plasmodium falciparum. Kind of experiment: Screen against P. falciparum Asexual Blood Stage (ABS), at 5uM. The settings on record: tested at 5 uM. Type of experiment: functional, Dd2.
Turning to `COc1cccc(CNCc2c(C(C)C)nn(C)c2N(C)C)c1`, the INHIBITION was found to be -5.49%. `CN1CCOC(CNCc2csc(C3CCCC3)n2)C1` (stereo not given): the INHIBITION is listed as -14.3%. In the case of `Cc1cccc(C2(CNC(=O)CO)CCCC2)c1` it was -108%; in that of `CN(C)C(=O)c1cnn2c1OCCC2`, -117%. Consider `Cc1ccc(F)c(N2CCCC(Nc3nccn4cnnc34)C2=O)c1` (stereo not given), for which the INHIBITION is given as -141%. Then `Cn1cc(CN(Cc2ccccn2)Cc2ccccc2Cl)cn1`, with -31.1%; and `Nc1ccnc(-c2cc(NC3CCNCC3)nc3[nH]ccc23)c1`, with -29.8%. In the case of `OC1(CN2CCCCC2)CCN(Cc2c[nH]c(CC3CCCC3)n2)C1` (stereo not given), the INHIBITION was 54.6%. In the case of `CC(C)[C@H]1CN(C2Cc3ccccc3C2)C[C@@H]1NS(=O)(=O)N(C)C` it was 61.6%; in that of `COc1ccc(C(O)CN2CC(n3nc(C)cc3C)C2)cc1` (stereo not given), 49.2%; in that of `c1ncc(Nc2nccc(C3CCCCN3CC3CCCCC3)n2)cn1` (stereo not given), 52%.

As to `Cc1nc(C(=O)N(C)CC2CCCO2)nn1-c1ccccc1C(C)C` (stereo not given), the INHIBITION was -143%. Consider `COc1ncc(CN2C[C@@H]3CC[C@@](O)(c4ccc(C)cn4)[C@@H]3C2)cn1`, for which the INHIBITION is recorded as -72.4%. With `CN(Cc1cccs1)C(=O)CN1CCOC(Cn2cncn2)C1` (stereo not given), the INHIBITION is -56%. In the case of `CCCNCc1cn(Cc2ccccc2)nc1-c1cccnc1` it was 60%; in that of `CN(C(=O)Nc1ccncc1)C1CCN(c2ccc(Cl)cc2)CC1`, -10.2%. For the compound `Cc1nnc(N2C[C@@H](OCCCn3cccn3)[C@H]3OCCC[C@H]32)s1`, the INHIBITION is reported as -31.4%. For `Cn1c(CN2CCOCC2)cc(=O)c(O)c1CN1CCCCC1`, the INHIBITION is on record as -211%. On to `c1cncc(CN2CC[C@@H]3[C@@H]2CCN3Cc2ccc3c(c2)OCO3)c1`, for which the INHIBITION was 59.5%. For `Clc1ccc(N2CCN(CCCN3CCCCC3)CC2)nc1`, the INHIBITION turned out to be 69.2%. As for `Cc1noc([C@@H]2C[C@H]3OCC[C@H]3N(Cc3sccc3C)C2)n1`, the INHIBITION is recorded as -15.2%. With `CCCc1noc(CN2CCOCC2C)n1` (stereo not given), the INHIBITION was -47.4%.

As to `CC(C)n1c(C2CCCN(CCS(C)(=O)=O)C2)nc2ccccc21` (stereo not given), the INHIBITION is -69.9%. Then `COCCCNC(=O)CN1CCC(N2CCN(C)C2=O)CC1`, with -137%; and `CN(C)[C@@H]1CO[C@H](CNC(=O)Nc2ccccc2)[C@H]1O`, with -60.7%; and `COCc1ccccc1CNc1nnc(C)c(C)c1C#N`, with -155%. On to `O=C(N[C@]12CC1CN(C(=O)c1ccco1)C2)c1cccc(F)c1` (stereo not given in full), for which the INHIBITION is 27.4%. On to `CN1CCOCC2(CCCN(C(=O)c3ccc(-n4cccc4)cc3)C2)C1` (stereo not given), for which the INHIBITION is on record as 28.9%. In the case of `O=C(NCCN1CCCCC1)c1ccn(-c2ccc(F)cc2)n1` it was 46.1%. Consider `COCC1Cn2nnc(-c3cnn(C)c3)c2CN1Cc1ccc(C)s1` (stereo not given), for which the INHIBITION turned out to be -9.62%. For `Cc1ncoc1C(=O)N1CCOC(Cc2ccccc2)C1` (stereo not given), the INHIBITION is -121%. Turning to `c1ccc(-c2cc(CNCCN3CCCC3)c3nnnn3c2)cc1`, the INHIBITION is on record as -1.88%. `Cc1ccc2c(c1)CCC2NCc1c(C)nn(C)c1N1CCOCC1` (stereo not given): the INHIBITION is 64.2%. `O=C(COc1ccc(F)cc1)N1CCO[C@H]2[C@@H](OCC3CC3)CC[C@@H]21`: the INHIBITION is listed as -24%. `CC(C)CCN1CCc2nc(N3CCOCC3)nc(NC(C)C)c2C1`: the INHIBITION was 8.26%. For `O=C(O)C1(Cc2cc(-c3ccc(F)cc3)no2)CCOCC1`, the INHIBITION is given as -19.8%. As for `CC(C)NC(=O)N1CCc2onc(C(=O)NCCN(C)C)c2C1`, the INHIBITION was -13.1%.

As for `Cc1ccc(-c2nc(CN3CCc4c(ncn4C)C3)cs2)o1`, the INHIBITION is listed as -159%. With `O=C1NCC2(CCC(C(=O)N3CCC(O)CC3)CC2)Oc2ccccc21` (stereo not given), the INHIBITION is reported as -99.2%.

On to `CCc1cnc(N)nc1NCCN1CCCCC1`, for which the INHIBITION stood at 51.1%. `COc1ccc(CNCc2c(C(C)C)nn(C)c2OC)cn1`: the INHIBITION came out at 60.8%. As to `CCc1nc(C2CCCN2CCS(=O)(=O)c2ccccc2)no1` (stereo not given), the INHIBITION was 60%. On to `CCS(=O)(=O)CCNC1CCN(c2nc3ccc(Cl)cc3s2)CC1`, for which the INHIBITION is -52%.

For `CCCc1nc(C)c(C(=O)NCCn2nc3ccccn3c2=O)s1`, the INHIBITION is -201%. For the compound `c1ncc2c(n1)CN(Cc1nc(-c3ccc4c(c3)OCO4)no1)CC2`, the INHIBITION is on record as 21%. For `Cc1cc(-c2nn3c(C(C)C)nnc3s2)on1`, the INHIBITION was -33%. As for `O=S(=O)(NCc1ccccc1)N(Cc1ccccn1)CC1CCCO1` (stereo not given), the INHIBITION is -181%. Then `CCCc1ncc(CN(CCOC)Cc2cccs2)cn1`, with -70.2%.

As to `O=C(O)CC(CC(=O)NCCc1ccsc1)c1cccs1` (stereo not given), the INHIBITION is reported as -112%.

For the compound `CC(NC(=O)N1CCN(c2cccs2)CC1)c1ccncc1` (stereo not given), the INHIBITION is on record as -28.9%.
